Results published in PubChem BioAssay (NCATS).
Results filed as inconclusive are left out. Active and inactive are the calls of the source. Unless noted, calls come from the whole dose curve; as a rule, active = well fitted curve in the direction sought with a large enough effect; inconclusive = small, poorly fitted or top-dose-only effect, or another doubt; inactive = no such curve, though single readings can be large; an effect the other way counts as inactive or inconclusive.

Experiments:
[1] = molecular target: Cytochrome P450 3A4 (Homo sapiens) (UniProt P08684); experiment: qHTS Assay for Inhibitors and Substrates of Cytochrome P450 3A4 (AID 884); note: nearly all actives have a fitted effect of over 50% in size; note: potency is the fitted concentration of half-maximal effect
Chain of Cytochrome P450 3A4 (Homo sapiens) (P08684 whole entry, looked up): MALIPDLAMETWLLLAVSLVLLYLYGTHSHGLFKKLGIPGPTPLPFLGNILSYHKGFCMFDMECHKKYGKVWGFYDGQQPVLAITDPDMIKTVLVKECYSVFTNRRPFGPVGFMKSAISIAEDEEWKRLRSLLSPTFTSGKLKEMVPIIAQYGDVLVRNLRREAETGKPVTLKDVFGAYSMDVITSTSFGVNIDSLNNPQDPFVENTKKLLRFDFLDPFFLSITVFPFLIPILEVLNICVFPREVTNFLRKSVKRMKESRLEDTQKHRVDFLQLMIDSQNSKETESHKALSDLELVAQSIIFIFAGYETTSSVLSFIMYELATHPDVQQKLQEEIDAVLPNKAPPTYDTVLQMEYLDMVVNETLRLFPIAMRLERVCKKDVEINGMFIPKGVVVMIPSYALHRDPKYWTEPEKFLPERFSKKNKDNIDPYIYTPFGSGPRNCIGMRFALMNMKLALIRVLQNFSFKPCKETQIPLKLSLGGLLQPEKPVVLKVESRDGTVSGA
Procedure, shortened: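 Luminescent readout of luciferin produced by CYP3A4 (20 nM) dealkylation of Luciferin-PPXE, 25 uM (its KM). NADPH-driven reaction ran 60 min at RT after 10 min compound preincubation; data scaled to 57 uM ketoconazole as 100% inhibition.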

[2] = Confirmation and Secondary Assay for Modulators of Hemoglobin Beta Chain Splicing at IVS2 654 locus (AID 910);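 note: HeLa cells stably carrying EGFP split by mutant beta-globin IVS2-654 intron; per-well total GFP intensity by laser scanning cytometry after 2-day treatment; % of control where 0% means no effect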
Procedure, shortened: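 Readout: per-well total peak green fluorescence (488 nm ex, 500–520 nm em) from objects 5–250 µm, reflecting correct splicing of an EGFP-654 reporter. Compounds were applied for 2 days at 37 °C to overnight-plated HeLa EGFP-654 cells; controls were DMSO and 500 nM IVS2-654 PNA.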

[3] = Confirmation and Secondary Assay for Modulators of Hemoglobin Beta Chain Splicing at IVS2 705 locus (AID 930);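 note: HeLa cells stably expressing the EGFP-705 splicing reporter; GFP fluorescence per well restored by corrected splicing of the IVS2-705 intron in EGFP; % of control where 0% means no effect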
Procedure, shortened: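 First, HeLa EGFP-705 cells are seeded at 500/well in Optimem with 2% FCS and left overnight. Next, compound or DMSO is added for 2 days. Finally wells are laser-scanned and total peak GFP intensity scored.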

[4] = qHTS Assay for Lipid Storage Modulators (AID 1519; calls by dose curve); conditions: Drosophila S3 cells, BODIPY lipid droplet/cell ratio, laser cytometry, cells loaded with oleic acid; for activity change, negative = inhibition: at 57.5 µM (top of the series)
Procedure, shortened: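 Cells seeded at 5,000 per well were treated with compounds over a concentration series and loaded with oleic acid (400 uM, as added). Lipid droplet fluorescence (488 nm excitation, 500-530 nm channel) was read by laser-scanning cytometry and normalized to 20 uM Triacsin C.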

[5] = molecular target: Ubiquitin carboxyl-terminal hydrolase 1 (Homo sapiens) (UniProt O94782); experiment: Inhibitors of USP1/UAF1: Pilot qHTS (AID 504865); note: nearly all actives have a fitted effect of over 35% in size; note: potency is the fitted concentration of half-maximal effect
Chain of Ubiquitin carboxyl-terminal hydrolase 1 (Homo sapiens) (O94782 whole entry, looked up): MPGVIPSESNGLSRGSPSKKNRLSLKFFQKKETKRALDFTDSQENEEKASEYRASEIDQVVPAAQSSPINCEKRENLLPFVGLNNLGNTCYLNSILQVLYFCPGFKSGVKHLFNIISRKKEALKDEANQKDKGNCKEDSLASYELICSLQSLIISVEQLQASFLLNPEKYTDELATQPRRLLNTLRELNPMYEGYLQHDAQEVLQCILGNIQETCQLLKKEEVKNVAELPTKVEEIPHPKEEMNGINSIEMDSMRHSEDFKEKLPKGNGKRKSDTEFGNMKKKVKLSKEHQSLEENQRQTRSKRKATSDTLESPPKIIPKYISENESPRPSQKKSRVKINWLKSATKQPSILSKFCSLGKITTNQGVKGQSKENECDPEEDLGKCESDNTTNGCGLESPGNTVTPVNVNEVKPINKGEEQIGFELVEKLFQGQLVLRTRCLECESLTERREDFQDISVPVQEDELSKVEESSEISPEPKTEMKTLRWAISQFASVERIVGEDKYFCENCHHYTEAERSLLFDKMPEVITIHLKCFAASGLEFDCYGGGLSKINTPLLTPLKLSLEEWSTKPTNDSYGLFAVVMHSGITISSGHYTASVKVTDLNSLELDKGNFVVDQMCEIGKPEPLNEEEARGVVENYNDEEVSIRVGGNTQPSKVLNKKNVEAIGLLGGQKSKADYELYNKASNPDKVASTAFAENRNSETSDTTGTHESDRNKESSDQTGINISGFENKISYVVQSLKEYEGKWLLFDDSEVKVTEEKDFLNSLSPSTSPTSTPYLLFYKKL
Procedure, shortened: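 In 50mM HEPES pH 7.8 containing 0.5mM EDTA, 1mM TCEP, 0.1 mg/ml BSA and 0.01% Tween-20, 1nM USP1/UAF1 is exposed to compound for 15 min, then Ub-Rho (150nM final) is added and fluorescence is read over time.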

[6] = molecular target: Rap guanine nucleotide exchange factor 3 (Homo sapiens) (UniProt O95398); experiment: Confirmatory qHTS for antagonist of cAMP-regulated guanine nucleotide exchange factor 3 (EPAC1) (AID 1645880);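 note: plate controls were DMSO only for no effect and full effect of the ATA control for full effect; nearly all actives have a fitted effect of over 55% in size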
Chain of Rap guanine nucleotide exchange factor 3 (Homo sapiens) (O95398 whole entry, looked up): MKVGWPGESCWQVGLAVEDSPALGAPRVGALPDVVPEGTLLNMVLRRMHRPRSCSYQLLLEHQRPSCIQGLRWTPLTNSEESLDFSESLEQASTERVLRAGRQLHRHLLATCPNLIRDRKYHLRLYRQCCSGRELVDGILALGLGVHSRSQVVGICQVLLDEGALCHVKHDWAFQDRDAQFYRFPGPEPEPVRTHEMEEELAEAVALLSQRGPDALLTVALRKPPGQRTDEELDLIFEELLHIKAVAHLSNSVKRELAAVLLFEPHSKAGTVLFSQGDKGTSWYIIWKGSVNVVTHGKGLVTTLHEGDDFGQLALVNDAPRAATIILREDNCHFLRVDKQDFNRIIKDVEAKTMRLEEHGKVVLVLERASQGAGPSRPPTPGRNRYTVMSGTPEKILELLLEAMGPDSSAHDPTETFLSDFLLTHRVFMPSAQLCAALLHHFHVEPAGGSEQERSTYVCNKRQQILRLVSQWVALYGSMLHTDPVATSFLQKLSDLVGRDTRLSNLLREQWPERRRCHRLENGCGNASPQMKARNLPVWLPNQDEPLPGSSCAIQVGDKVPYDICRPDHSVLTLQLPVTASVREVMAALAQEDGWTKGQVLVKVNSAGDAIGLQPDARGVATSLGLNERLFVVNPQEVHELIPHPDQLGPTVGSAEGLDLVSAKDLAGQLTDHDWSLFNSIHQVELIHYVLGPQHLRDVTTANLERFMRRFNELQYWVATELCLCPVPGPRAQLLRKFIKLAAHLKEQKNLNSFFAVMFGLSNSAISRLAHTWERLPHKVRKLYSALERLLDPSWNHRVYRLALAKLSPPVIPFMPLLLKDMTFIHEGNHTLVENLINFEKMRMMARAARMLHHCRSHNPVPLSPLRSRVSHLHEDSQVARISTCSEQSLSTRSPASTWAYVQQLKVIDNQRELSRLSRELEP
Procedure, shortened: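 Released BODIPY-GDP fluoresces less than Rap1-bound BODIPY-GDP; the signal is followed at 480/540 nm at 5-min intervals over 30 min, after 5 min at room temperature. Reactions contain 100 nM EPAC1, 250 nM RAP1B-BODIPY-GDP and 50 uM GDP; results are normalized to ATA and DMSO.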

[7] = molecular target: Rap guanine nucleotide exchange factor 3 (Homo sapiens) (UniProt O95398); experiment: Confirmatory qHTS for agonist of cAMP-regulated guanine nucleotide exchange factor 3 (EPAC1) (AID 1645881); note: nearly all actives have a fitted effect of over 75% in size; note: potency is the fitted concentration of half-maximal effect;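 for activation: EPAC1 catalysed release of BODIPY-GDP from Rap1B seen as fluorescence loss; 100% = effect of cAMP agonist control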
[8] = molecular target: Rap guanine nucleotide exchange factor 4 (Homo sapiens) (UniProt Q8WZA2); experiment: Confirmatory qHTS for agonist of cAMP-regulated guanine nucleotide exchange factor 4 (EPAC2) (AID 1645884);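 note: nucleotide exchange releases bodipy-GDP from Rap1 and this lowers its fluorescence; nearly all actives have a fitted effect of over 65% in size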; note: potency is the fitted concentration of half-maximal effect
Chain of Rap guanine nucleotide exchange factor 4 (Homo sapiens) (Q8WZA2 whole entry, looked up): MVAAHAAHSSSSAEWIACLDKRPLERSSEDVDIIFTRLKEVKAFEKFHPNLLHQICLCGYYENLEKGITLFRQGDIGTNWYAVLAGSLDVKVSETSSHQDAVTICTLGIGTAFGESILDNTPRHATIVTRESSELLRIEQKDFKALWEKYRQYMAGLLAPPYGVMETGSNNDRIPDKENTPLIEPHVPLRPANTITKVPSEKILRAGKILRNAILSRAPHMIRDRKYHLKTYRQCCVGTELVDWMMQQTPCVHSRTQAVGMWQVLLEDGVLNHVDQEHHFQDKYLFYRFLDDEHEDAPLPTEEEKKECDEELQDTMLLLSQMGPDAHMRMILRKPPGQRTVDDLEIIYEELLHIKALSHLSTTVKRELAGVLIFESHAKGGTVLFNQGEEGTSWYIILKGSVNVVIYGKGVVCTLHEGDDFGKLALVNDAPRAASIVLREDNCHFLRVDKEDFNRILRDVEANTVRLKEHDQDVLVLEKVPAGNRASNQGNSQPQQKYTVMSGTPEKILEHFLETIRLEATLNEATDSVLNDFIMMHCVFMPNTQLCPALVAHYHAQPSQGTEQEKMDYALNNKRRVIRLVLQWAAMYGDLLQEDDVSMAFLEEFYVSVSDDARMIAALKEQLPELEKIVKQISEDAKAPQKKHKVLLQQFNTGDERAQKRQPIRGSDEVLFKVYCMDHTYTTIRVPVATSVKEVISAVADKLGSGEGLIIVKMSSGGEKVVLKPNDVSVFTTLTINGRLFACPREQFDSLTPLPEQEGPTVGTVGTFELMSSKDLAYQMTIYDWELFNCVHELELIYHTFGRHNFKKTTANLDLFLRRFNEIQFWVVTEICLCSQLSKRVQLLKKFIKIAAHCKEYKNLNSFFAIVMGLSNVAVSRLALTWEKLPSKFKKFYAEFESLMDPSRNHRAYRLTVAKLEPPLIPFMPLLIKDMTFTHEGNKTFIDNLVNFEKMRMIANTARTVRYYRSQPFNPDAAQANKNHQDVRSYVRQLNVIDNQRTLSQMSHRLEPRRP

[9] = molecular target: Lysosomal acid glucosylceramidase (Homo sapiens) (UniProt P04062); experiment: Glucocerebrosidase-p2 (AID 348; in the data active = potency below about 10 µM; note: potency is the fitted concentration of half-maximal effect); conditions: purified GBA, blue fluorogenic substrate, 40 min
Chain of Lysosomal acid glucosylceramidase (Homo sapiens) (P04062 whole entry, looked up): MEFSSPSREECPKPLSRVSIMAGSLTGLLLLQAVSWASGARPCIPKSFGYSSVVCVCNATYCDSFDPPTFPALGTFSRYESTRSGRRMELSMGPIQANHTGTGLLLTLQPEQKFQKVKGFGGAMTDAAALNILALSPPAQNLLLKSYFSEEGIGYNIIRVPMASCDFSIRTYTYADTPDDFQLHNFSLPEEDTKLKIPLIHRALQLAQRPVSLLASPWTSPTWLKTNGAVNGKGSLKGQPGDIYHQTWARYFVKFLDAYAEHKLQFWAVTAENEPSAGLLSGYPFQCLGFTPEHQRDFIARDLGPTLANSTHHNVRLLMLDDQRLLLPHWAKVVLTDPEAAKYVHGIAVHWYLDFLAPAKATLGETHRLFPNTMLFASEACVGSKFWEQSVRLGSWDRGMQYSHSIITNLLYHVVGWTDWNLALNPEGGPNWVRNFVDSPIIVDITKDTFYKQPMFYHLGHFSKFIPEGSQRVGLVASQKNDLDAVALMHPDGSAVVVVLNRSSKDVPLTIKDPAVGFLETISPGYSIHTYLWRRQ
Procedure, shortened: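 Normal human glucocerebrosidase (0.2 nM) with blue fluorogenic substrate (80 uM final) in citrate/phosphate pH 5.9 with 10mM sodium taurocholate, 0.01% tween-20; 40 min RT, NaOH/glycine stop; fluorescence Ex 365/Em 440; AC50 from a titration from 0.6 nM upwards.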

[10] = molecular target: Cytochrome P450 1A2 (Homo sapiens) (UniProt P05177); experiment: p450-cyp1a2 (AID 410; calls by dose curve; note: potency is the fitted concentration of half-maximal effect)
Chain of Cytochrome P450 1A2 (Homo sapiens) (P05177 whole entry, looked up): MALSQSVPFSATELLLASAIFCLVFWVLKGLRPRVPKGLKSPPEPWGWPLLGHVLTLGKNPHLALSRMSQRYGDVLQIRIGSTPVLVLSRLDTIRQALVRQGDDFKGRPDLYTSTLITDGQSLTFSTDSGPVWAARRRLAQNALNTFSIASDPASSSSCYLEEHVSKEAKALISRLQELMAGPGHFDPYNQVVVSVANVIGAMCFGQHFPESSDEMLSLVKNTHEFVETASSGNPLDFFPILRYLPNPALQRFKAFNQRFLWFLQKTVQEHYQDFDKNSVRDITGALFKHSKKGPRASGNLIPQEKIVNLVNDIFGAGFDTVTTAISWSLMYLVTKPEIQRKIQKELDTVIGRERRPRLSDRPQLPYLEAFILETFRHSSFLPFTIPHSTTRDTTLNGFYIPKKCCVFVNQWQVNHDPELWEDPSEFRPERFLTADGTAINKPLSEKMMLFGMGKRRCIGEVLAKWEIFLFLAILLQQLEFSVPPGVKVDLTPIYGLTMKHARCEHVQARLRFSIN
Procedure, shortened: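 Read-out is luminescence from luciferin produced by CYP1A2 demethylation of Luciferin-ME (100uM, at Km). Detection reagent stopped the 60 min NADPH-dependent reaction; signals were normalized to 57 uM furafylline.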

[11] = NFAT Signaling Pathway (AID 444; active = well fitted curve in either direction with a large enough effect, not every such curve was filed as active;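 note: carbachol stimulus at about its EC50 of 1 µM final; % is set by controls: 0 for no effect and ±100 for the full control effect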); conditions: Jurkat NFAT-bla M1, carbachol, beta-lactamase ratio, 5 h; at 7.69 µM (top of the series) unless noted
Procedure, shortened: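 Read-out: CCF4 FRET ratio (460 nm/530 nm) after 1 h RT dye loading, used for %activity and AC50 from titration series. Cells: Jurkat NFAT-β-lactamase/M1 line, treated with compound plus 1 uM carbachol for 5 h, 37 °C.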

[12] = Stat Signaling Pathway (AID 446; active = well fitted curve in either direction with a large enough effect, not every such curve was filed as active;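 note: ME-180 cervical cancer cells given 40 pM IL-6 alongside compound; SIE-controlled beta-lactamase reporter measured as 460/530 nm FRET emission ratio; % is set by controls: 0 for no effect and ±100 for the full control effect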); conditions: ME-180 SIE beta-lactamase reporter, IL-6 stimulated, 5 h; at 7.69 µM (top of the series) unless noted
Procedure, shortened: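 Normalization used AC90 stimulation (300 pM IL-6) and AC90 inhibition (125 nM pan-JAK inhibitor at 40 pM IL-6). The underlying signal is SIE-driven beta-lactamase in ME-180 cells after 5 h IL-6 exposure with compound.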

[13] = molecular target: Glucocorticoid receptor (Homo sapiens) (UniProt P04150); experiment: GR-GFP Redistribution (AID 450;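 active = compounds whose dose series gives a full or clear partial fitted curve of increased nuclear translocation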; note: potency is the fitted concentration of half-maximal effect); conditions: U2OS GR-GFP nuclear translocation, laser cytometry, 2 h
Chain of Glucocorticoid receptor (Homo sapiens) (P04150 whole entry, looked up, the tested form may be a part): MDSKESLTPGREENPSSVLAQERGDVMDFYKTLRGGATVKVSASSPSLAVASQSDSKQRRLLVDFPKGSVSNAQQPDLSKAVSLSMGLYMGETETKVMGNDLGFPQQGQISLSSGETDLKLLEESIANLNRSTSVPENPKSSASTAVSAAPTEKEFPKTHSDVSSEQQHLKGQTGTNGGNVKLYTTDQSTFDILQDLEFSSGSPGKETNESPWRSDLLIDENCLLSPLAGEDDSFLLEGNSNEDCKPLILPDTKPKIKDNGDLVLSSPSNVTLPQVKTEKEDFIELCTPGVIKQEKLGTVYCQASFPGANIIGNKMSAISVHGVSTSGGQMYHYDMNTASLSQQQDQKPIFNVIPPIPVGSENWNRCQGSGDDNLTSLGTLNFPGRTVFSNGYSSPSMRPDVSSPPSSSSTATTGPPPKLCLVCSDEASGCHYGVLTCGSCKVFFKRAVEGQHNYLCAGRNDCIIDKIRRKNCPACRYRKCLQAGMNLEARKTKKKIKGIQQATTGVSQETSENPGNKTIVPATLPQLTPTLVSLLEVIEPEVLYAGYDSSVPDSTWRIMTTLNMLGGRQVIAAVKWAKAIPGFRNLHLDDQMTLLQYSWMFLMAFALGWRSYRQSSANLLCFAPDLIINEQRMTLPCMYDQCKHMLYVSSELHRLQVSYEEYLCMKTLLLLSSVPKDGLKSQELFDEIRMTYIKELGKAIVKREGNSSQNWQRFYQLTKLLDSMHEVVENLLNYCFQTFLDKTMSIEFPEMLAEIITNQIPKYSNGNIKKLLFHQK

[14] = molecular target: Glucocorticoid receptor (Homo sapiens) (UniProt P04150); experiment: GR-EFC Redistribution (AID 451; calls by dose curve; note: potency is the fitted concentration of half-maximal effect); conditions: CHO-K1 GR-EFC translocation, beta-gal luminescence, 2 h
Procedure, shortened: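 Translocation of GR-ED fusion to nuclear EA restores b-gal, read by luminescence after 1 h room-temperature detection. Engineered CHO-K1 biosensor cells, 1,000/well, exposed 2 h at 37 C to titrations up to 46 uM final.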

[15] = molecular target: Mitogen-activated protein kinase 10 (Mus musculus) (UniProt Q61831); experiment: JNK3 AlphaScreen Assay (AID 530; active = well fitted curve in either direction with a large enough effect, not every such curve was filed as active;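 note: kinase came from lysate of stimulated human HepG2 cells; signal reports phosphorylation of biotinylated GST-cJun 1-79 at Ser73 with 10 µM ATP; % is set by controls: 0 for no effect and ±100 for the full control effect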)
Procedure, shortened: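 Kinase buffer: 20 mM Tris-HCl pH 7.6, 10 mM MgCl2, 1 mM DTT, 0.1 mM Na3VO4, 0.01% Tween-20; ATP 10 uM. Substrate biotin-GST-cJun(1-79), enzyme from activated HepG2 lysates. Detection by Ser73 phospho-antibody AlphaScreen.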

[16] = molecular target: 3',5'-cyclic-AMP phosphodiesterase 4B (Homo sapiens) (UniProt Q07343); experiment: qHTS Assay for Inhibitors of PDE-IV (AID 607; active = well fitted activation curve with a large enough effect in the main read-out, with a control signal flat, not every such curve was filed as active; note: % of control where 0% means no effect)
Procedure, shortened: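 HEK293 ACTOne cells with CNG channel (1000/well), endogenous PDE4; membrane potential dye, compounds up to 22.9 uM final. Fluorescence Ex 535/Em 590; RO 20-1724 (100 uM final) as reference.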

[17] = molecular target: Cytochrome P450 3A4 (Homo sapiens) (UniProt P08684); experiment: qHTS Assay for Activators of Cytochrome P450 3A4 (AID 885); note: nearly all actives have a fitted effect of over 65% in size
Procedure, shortened: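 Human CYP3A4 dealkylates Luciferin-PPXE to luciferin, which luciferase detection converts to light. Substrate was at its KM (25uM), buffer 200mM KPO4, reaction 60 min at RT.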

[18] = molecular target: Rap guanine nucleotide exchange factor 4 (Homo sapiens) (UniProt Q8WZA2); experiment: Confirmatory qHTS for antagonist of cAMP-regulated guanine nucleotide exchange factor 4 (EPAC2) (AID 1645885); note: nearly all actives have a fitted effect of over 25% in size; note: potency is the fitted concentration of half-maximal effect
[19] = AP1 Signaling Pathway (AID 357; active = well fitted curve in either direction with a large enough effect, not every such curve was filed as active;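 note: ME-180 reporter cells stimulated with EGF at its EC50 level; % is set by controls: 0 for no effect and ±100 for the full control effect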); conditions: ME-180 (cervical carcinoma) AP-1-bla reporter, EGF-induced, beta-lactamase ratio, 5 h; at 7.69 µM (top of the series) unless noted
Procedure, shortened: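 First, ME-180 AP-1-bla cells were cultured overnight at 37 °C in low-serum Opti-MEM. Next, titrated compounds with EC50 EGF were incubated 5 hours. Finally, CCF4 was added for 2.5 hours and the 460/530 nm ratio recorded.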

[20] = molecular target: Cytochrome P450 2C9 (Homo sapiens) (UniProt P11712); experiment: qHTS Assay for Inhibitors and Substrates of Cytochrome P450 2C9 (AID 883); note: potency is the fitted concentration of half-maximal effect; nearly all actives have a fitted effect of over 60% in size
Procedure, shortened: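 Inhibition of CYP2C9 is scored as loss of luminescence, with 57uM sulphaphenazole defining 100% inhibition. Substrate Luciferin-H is used at 100uM, equal to its KM; enzyme at 10nM in 25mM KPO4, 60 min at 37C with NADPH regeneration.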

[21] = molecular target: Cytochrome P450 2D6 (Homo sapiens) (UniProt P10635); experiment: qHTS Assay for Inhibitors and Substrates of Cytochrome P450 2D6 (AID 891); note: potency is the fitted concentration of half-maximal effect; nearly all actives have a fitted effect of over 60% in size
Procedure, shortened: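 Luminescent read-out of luciferin formed by 5 nM human CYP2D6 demethylating 30 uM Luciferin-ME EGE (Km level) over 60 min at room temperature after NADPH regeneration addition. Data normalized to full inhibition by 1.43 uM quinidine.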

[22] = molecular target: Cytochrome P450 2C19 (Homo sapiens) (UniProt P33261); experiment: qHTS Assay for Inhibitors and Substrates of Cytochrome P450 2C19 (AID 899); note: potency is the fitted concentration of half-maximal effect; nearly all actives have a fitted effect of over 60% in size
Procedure, shortened: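 5nM enzyme + 10uM Luciferin-H EGE (=KM), 50mM KPO4; cpd pin-transferred, 10 min 37C; NADPH regen, 60 min 37C; stopped w/ luciferin detection reagent, 20 min; luminescence. Normalized to 57uM ketoconazole (AC100).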

[23] = measured here: cell count channel max response
[24] = measured here: lipid channel max response

COC(=O)CCCOc1ccc(Cl)cc1Cl
inactive: Potency [1] | Potency [2] | outcome [3] | activity change, negative = inhibition [4] 5.51% | Potency [5] | Potency [6] | Potency [7] | Potency [8]
23%: max response [4, 24]
14%: max response [4, 23]

COc1ccc(-c2nc3cnc(Nc4cccc(OC)c4)nc3n(CCC#N)c2=O)cc1
active: Potency [10] 6.31 µM | Potency [1] 3.98 µM | Potency [7] 70.6 µM | Potency [8] 70.6 µM
-2.36%: max response [4, 24]
16.5%: max response [4, 23]
inactive: Potency [9] > 11.4 µM | activity change, negative = inhibition [11] -19.2% | activity, negative = inhibition [12] -10% | Potency [13] > 9.22 µM | Potency [14] > 46 µM | Potency [15] | Potency [16] | Potency [17] | activity change, negative = inhibition [4] -18.1% | Potency [18]

COc1ccc2[nH]cc(CCNc3ncnc4ccc(-c5ccccc5C#N)cc34)c2c1
inactive: Potency [9] > 11.4 µM | activity change, negative = inhibition [19] -21.6% | activity change, negative = inhibition [11] 29.2% | activity, negative = inhibition [12] -19.5% | Potency [13] > 46 µM | Potency [14] > 46 µM | Potency [15] | Potency [17] | Potency [2] | outcome [3] | activity change, negative = inhibition [4] 4.54% | Potency [7] | Potency [8] | Potency [18]
-10.8%: max response [4, 24]
-13.6%: max response [4, 23]
active: Potency [10] 3.98 µM | Potency [20] 0.316 µM | Potency [1] 2 µM | Potency [21] 7.94 µM | Potency [22] 2 µM

COC(=O)c1c(OC)cc2c(c1C)Oc1c(Cl)c(O)c(Cl)c(C)c1C(=O)O2
inactive: Potency [17] | outcome [3] | activity change, negative = inhibition [4] 6.08% | Potency [7] | Potency [8]
-5.08%: max response [4, 24]
active: Potency [1] 1.58 µM | Potency [5] 56.2 µM | Potency [18] 8.79 µM
-4.22%: max response [4, 23]

COc1cc(-c2coc3cc(OCc4ccccc4)c(OC)c(O)c3c2=O)cc(O)c1OC
-3.67%: max response [4, 23]
-4.66%: max response [4, 24]
inactive: Potency [17] | Potency [2] | outcome [3] | activity change, negative = inhibition [4] -4.72% | Potency [6] | Potency [7] | Potency [8] | Potency [18]

COc1ccc2c(c1)OC/C(=C/c1ccc(O)c(O)c1)C2=O
11.7%: max response [4, 24]
inactive: Potency [17] | Potency [2] | outcome [3] | activity change, negative = inhibition [4] 9.34% | Potency [5] | Potency [7] | Potency [8] | Potency [18]
0.529%: max response [4, 23]
active: Potency [1] 31.6 µM
